High-throughput results deposited in PubChem BioAssay by National Center for Advancing Translational Sciences (NCATS).
EPAC1 ag val – validation of human EPAC1 agonists. O95398. EPAC1 Rap1b BODIPY-GDP exchange, fluorescence. Potency, µM, most hits filed as activators. 16,000 tested, 1% active. AID 1645883; also: nearly all actives have a fitted effect of over 70% in size
EPAC2 antag – validation of human EPAC2 antagonists; Q8WZA2; EPAC2 Rap1B BODIPY-GDP exchange, fluorescence; Potency, µM (doses to about 112 µM), usual class: inhibitors; 16,000 tested, 1.7% active; also: nearly all actives have a fitted effect of over 40% in size
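Fluorescent exchange read-out: 100 nM EPAC2 with 250 nM RAP1B–BODIPY-GDP and 50 uM GDP; BODIPY-GDP release lowers fluorescence. Read at 480/540 nm every 5 min for 30 min at room temperature; normalized to 6.5 mM cAMP.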
Large screens that a line does not name were inactive; ! = repeats disagree. Most compounds without a hit are left out; they make up all but 3.1% or so of the library. Calls follow the shape of the dose curve; as a rule, active = well fitted curve in the direction sought with a large enough effect; inconclusive = small, poorly fitted or top-dose-only effect, or another doubt; inactive = no such curve, though single readings can be large; an effect the other way counts as inactive or inconclusive.

Cc1csc(C(C)N(C)C(=O)c2cnn(-c3nccc(-c4cc(C)sc4C)n3)c2C)n1 (configuration not stated)	none
COc1cc(C)c(/C=C/C(C)=C/C=C/C(C)=C/C(=O)O)c(C)c1C	EPAC2 antag 25.1µM!
COc1cc(=O)n2c(c1C(=O)N(C)Cc1nonc1C)CCN(Cc1cccc(Cl)c1)CC2	none
CC(C)C[C@H](CO)N(Cc1ccccc1)S(=O)(=O)N(Cc1ccccc1)[C@@H](CO)CC(C)C	EPAC2 antag inconclusive
Nc1ncnc2c1nc(Cl)n2C1OC(CO)C(O)C1O (configuration not stated)	none
Cc1cccc(N(C)C(=S)Oc2ccc3c(c2)CCC3)c1	none
